In the supplement of paper PMC11732987, “Enantioselective OTUD7B fragment discovery through chemoproteomics screening and high-throughput optimisation” (Communications Chemistry, 2025):

How the values were obtained:
Experiment in all cases: log2 ratio of Biotin-Ahx-Ub-VS probe labelling (fragment/DMSO); higher = less target engagement (more negative = stronger competition), active = hit call of the paper (q ≤ 0.05, log2 ratio ≤ -1)
Settings in all cases: compound concentration: 200 uM; treatment time: 3 h
[1] = biological target: USP34 (UniProt Q70CQ2)
Procedure, shortened: (§1)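 Labelling with Biotin-Ahx-Ub-VS (0.5 µM final, 1 h) followed a 3 h triplicate treatment of HEK293T lysate (495 µg per sample, Tris/CHAPS/IGEPAL buffer with protease inhibitors) with fragment at 200 µM or vehicle. Labelled DUBs were NeutrAvidin-enriched, digested with LysC and trypsin, and run by diaPASEF LC-MS/MS. The values, average log2 fragment/vehicle ratios by unpaired t-test, come from global-median-normalised Spectronaut label-free quantities. Proteins with ≥2 unique peptides were used.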

[2] = biological target: T1, USP36 (UniProt Q9P275)
T1 sequence (whole entry): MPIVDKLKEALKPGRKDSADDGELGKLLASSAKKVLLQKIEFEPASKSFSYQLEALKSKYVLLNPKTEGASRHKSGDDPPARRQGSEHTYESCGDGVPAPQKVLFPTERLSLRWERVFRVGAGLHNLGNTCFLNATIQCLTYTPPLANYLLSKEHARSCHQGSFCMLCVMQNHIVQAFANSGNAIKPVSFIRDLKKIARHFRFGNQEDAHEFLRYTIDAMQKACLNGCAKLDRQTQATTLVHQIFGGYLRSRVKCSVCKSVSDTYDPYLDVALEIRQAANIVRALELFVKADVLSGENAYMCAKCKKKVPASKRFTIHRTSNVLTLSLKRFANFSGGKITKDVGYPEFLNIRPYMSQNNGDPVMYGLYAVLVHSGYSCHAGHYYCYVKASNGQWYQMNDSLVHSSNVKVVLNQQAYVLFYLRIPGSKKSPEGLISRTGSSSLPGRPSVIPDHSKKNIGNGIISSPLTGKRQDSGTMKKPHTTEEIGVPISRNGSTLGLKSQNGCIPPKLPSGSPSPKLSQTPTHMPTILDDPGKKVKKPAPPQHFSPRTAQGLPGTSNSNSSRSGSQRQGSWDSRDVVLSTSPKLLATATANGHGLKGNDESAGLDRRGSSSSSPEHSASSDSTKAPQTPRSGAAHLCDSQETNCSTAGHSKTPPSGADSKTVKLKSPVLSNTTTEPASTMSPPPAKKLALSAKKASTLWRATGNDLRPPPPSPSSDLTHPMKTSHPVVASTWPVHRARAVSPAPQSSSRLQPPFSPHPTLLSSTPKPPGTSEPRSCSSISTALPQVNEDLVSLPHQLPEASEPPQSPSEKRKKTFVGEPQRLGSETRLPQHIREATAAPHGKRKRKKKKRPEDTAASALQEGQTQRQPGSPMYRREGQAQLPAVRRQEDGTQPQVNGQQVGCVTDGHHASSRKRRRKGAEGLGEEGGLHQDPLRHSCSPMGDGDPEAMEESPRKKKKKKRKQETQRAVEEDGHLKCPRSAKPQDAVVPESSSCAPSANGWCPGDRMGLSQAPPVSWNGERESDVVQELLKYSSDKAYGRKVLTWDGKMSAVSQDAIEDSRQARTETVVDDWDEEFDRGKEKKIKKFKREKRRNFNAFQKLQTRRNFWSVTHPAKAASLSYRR
Procedure, shortened: as §1

[3] = biological target: T2, USP38 (UniProt Q8NB14)
T2 sequence (whole entry): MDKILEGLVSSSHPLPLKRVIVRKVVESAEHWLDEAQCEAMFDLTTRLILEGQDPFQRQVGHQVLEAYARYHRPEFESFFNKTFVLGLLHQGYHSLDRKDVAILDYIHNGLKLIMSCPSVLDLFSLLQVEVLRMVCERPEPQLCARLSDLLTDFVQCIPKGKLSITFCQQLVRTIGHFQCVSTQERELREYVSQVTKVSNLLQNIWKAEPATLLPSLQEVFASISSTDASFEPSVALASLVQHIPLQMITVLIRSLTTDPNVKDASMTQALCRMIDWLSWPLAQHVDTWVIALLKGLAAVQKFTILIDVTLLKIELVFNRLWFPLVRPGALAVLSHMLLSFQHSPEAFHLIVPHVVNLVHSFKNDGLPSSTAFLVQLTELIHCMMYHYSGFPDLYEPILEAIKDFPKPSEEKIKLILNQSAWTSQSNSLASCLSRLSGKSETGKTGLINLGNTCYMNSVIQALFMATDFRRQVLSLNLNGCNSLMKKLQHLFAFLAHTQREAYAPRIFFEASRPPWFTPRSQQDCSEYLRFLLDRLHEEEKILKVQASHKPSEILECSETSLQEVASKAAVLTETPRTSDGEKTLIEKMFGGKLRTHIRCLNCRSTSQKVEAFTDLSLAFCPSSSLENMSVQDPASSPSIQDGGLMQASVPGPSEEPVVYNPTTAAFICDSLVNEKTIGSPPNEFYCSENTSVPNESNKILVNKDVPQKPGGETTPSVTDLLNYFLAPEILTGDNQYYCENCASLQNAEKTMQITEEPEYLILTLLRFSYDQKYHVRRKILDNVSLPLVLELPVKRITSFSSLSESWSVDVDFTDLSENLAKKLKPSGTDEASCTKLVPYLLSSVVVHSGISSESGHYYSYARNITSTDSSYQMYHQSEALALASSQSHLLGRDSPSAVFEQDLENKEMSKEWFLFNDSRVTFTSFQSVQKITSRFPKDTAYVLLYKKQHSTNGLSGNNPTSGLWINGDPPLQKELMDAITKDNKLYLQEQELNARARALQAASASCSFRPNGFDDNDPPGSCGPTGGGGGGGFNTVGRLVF
Procedure, shortened: as §1

[4] = biological target: T3, USP39 (UniProt Q53GS9)
T3 sequence (whole entry): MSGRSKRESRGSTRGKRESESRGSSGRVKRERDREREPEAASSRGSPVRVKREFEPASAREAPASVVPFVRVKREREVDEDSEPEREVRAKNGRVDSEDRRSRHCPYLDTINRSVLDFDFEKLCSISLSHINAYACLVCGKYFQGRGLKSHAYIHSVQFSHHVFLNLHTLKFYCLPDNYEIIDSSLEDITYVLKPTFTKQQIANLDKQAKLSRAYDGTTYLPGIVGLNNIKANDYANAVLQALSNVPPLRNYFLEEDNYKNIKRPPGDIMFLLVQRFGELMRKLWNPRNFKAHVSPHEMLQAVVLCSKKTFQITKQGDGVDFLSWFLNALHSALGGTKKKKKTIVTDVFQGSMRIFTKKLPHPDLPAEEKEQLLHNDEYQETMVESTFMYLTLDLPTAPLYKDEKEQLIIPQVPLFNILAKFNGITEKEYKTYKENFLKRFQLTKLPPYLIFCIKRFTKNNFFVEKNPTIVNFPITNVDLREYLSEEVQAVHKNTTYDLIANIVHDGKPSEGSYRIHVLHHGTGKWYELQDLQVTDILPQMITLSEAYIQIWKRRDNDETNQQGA
Procedure, shortened: as §1

[5] = biological target: T4, USP4 (UniProt Q13107)
T4 sequence (whole entry): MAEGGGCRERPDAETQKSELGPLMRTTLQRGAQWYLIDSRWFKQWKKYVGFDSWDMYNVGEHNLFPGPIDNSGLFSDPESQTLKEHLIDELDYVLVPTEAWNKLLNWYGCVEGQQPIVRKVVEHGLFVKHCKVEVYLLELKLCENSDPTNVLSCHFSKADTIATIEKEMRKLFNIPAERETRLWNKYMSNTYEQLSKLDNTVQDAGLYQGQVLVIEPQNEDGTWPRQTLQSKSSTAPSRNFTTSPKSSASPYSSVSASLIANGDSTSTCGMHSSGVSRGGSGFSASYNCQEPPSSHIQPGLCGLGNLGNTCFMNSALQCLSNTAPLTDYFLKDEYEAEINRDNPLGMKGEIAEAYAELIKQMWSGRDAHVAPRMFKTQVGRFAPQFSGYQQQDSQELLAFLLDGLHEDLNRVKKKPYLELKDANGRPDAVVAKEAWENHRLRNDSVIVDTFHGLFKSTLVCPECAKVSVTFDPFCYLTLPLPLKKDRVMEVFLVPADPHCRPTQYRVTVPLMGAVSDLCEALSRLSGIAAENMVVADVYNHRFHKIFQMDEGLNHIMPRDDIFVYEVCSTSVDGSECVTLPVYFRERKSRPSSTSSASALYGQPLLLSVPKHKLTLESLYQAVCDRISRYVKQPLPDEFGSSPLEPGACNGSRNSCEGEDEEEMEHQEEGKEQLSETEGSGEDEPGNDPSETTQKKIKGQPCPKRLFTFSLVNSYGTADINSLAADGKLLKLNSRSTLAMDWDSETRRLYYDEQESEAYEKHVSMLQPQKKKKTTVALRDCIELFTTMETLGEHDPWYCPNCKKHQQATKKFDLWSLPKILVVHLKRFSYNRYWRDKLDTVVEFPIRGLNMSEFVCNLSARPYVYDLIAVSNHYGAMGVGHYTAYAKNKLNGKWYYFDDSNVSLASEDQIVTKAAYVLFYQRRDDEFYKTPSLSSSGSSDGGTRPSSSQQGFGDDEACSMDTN
Procedure, shortened: as §1

Measured: log2 ratio of Biotin-Ahx-Ub-VS probe labelling

Chain of USP34 (Q70CQ2 whole entry, the tested form may be a part): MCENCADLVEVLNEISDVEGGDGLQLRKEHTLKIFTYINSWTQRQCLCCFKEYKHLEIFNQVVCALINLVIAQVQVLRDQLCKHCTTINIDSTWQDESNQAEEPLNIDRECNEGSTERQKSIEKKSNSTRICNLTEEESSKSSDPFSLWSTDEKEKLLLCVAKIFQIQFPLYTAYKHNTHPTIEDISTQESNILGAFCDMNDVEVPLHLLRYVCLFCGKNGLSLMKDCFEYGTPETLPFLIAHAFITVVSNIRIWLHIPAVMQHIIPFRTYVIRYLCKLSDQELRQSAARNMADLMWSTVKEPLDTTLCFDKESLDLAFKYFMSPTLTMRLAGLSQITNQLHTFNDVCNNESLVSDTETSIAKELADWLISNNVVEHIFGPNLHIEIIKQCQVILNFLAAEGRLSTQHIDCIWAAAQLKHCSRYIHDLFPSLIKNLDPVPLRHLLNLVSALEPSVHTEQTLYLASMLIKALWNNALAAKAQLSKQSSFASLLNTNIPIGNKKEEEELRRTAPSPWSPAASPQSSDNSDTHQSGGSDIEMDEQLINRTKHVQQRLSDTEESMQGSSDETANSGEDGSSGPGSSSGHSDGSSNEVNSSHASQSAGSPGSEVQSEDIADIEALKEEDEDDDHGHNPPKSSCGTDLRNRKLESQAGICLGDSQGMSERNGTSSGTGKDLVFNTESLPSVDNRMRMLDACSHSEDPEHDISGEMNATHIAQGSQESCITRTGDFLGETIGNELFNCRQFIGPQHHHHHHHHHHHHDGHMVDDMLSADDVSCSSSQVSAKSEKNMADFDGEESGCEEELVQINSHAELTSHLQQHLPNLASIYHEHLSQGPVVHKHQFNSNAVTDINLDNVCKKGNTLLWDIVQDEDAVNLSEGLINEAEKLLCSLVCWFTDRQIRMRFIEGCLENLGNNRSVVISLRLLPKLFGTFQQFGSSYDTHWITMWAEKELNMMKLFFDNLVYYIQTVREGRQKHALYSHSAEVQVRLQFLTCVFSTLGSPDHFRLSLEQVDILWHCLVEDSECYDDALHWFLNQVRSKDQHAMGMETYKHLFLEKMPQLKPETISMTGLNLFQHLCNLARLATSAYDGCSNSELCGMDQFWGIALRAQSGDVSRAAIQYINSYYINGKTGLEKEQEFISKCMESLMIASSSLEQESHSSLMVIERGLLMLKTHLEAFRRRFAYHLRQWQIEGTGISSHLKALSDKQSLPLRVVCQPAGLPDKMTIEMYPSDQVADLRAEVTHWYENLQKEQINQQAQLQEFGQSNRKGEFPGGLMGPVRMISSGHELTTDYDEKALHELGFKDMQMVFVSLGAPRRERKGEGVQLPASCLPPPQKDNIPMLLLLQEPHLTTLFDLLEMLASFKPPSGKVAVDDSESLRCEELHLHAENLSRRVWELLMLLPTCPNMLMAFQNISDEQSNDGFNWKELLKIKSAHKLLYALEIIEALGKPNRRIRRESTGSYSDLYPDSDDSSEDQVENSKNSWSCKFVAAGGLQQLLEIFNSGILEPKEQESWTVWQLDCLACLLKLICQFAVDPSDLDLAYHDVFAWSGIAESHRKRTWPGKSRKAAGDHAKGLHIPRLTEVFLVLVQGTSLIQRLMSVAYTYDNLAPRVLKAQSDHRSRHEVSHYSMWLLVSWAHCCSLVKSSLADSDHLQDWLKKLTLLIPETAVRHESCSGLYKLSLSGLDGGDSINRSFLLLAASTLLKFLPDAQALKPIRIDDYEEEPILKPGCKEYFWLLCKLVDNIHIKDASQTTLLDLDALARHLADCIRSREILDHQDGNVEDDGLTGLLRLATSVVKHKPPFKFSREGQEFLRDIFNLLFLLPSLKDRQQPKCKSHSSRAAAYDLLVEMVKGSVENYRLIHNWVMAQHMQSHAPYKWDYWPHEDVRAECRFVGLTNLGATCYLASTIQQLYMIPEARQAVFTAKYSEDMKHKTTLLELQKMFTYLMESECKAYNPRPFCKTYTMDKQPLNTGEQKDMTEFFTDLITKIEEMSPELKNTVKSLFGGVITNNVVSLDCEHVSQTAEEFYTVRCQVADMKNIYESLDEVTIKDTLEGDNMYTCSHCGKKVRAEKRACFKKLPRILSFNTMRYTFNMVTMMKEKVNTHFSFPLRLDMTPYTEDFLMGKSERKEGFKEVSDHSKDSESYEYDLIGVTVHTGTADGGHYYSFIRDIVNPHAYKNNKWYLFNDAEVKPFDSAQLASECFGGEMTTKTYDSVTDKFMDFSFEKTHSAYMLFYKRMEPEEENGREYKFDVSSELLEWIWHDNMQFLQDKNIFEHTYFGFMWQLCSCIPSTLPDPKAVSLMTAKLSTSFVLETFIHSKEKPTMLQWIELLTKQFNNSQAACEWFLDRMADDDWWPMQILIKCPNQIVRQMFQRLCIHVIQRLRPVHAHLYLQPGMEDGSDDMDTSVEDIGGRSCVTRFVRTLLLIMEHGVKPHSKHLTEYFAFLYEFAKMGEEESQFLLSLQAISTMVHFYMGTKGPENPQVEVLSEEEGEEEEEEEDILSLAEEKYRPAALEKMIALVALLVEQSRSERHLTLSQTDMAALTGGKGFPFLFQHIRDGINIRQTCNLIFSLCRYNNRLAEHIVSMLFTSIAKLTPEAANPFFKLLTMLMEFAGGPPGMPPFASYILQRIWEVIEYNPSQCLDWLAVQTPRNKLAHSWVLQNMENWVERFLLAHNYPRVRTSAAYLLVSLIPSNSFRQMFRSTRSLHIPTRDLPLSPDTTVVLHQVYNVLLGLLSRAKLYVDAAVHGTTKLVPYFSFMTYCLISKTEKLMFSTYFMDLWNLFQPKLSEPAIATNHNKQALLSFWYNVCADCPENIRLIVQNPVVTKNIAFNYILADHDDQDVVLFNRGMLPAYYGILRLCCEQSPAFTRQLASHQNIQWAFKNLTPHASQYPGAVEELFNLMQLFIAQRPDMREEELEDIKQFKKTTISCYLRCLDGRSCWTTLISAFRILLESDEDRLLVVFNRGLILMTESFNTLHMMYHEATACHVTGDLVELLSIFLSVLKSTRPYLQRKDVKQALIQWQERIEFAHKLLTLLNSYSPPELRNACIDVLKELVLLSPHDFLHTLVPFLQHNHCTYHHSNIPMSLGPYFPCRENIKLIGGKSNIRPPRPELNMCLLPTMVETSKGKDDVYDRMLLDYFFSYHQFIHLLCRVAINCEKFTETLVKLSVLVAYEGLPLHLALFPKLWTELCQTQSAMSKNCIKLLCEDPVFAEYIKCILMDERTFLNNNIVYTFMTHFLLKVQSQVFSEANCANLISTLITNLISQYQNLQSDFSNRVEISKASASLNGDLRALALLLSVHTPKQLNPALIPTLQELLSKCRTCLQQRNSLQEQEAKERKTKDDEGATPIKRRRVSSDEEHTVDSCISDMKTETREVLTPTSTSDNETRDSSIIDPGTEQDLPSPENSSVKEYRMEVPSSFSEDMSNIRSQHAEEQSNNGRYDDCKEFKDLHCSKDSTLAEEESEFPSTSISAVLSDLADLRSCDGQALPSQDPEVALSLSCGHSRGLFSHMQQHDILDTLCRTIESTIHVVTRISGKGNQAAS

O=C(CCl)NC1CCCCNC1=O (stereo not given)
inactive: [1] -0.126 | [2] -0.314 | [3] -0.0226 | [4] 0.0502 | [5] -0.25
